Measurements reported in ChEMBL document CHEMBL3988442, “University of Dundee, Small-Polar-MMV Screening Library” (2021).
For some assays here: Results with a measured potency or affinity are listed apart.

What was measured:
Parameters in all cases: scale not given: direction of the effect not stated beside the values
[1] = molecular target: Protein translocase subunit SecA (Escherichia coli (strain K12)) (UniProt P10408); assay: Assay to Identify E. coli SecA ATPase Inhibitors; assay type: functional; conditions: 30 µM
Protein translocase subunit SecA (Escherichia coli (strain K12)), sequence (P10408 whole entry): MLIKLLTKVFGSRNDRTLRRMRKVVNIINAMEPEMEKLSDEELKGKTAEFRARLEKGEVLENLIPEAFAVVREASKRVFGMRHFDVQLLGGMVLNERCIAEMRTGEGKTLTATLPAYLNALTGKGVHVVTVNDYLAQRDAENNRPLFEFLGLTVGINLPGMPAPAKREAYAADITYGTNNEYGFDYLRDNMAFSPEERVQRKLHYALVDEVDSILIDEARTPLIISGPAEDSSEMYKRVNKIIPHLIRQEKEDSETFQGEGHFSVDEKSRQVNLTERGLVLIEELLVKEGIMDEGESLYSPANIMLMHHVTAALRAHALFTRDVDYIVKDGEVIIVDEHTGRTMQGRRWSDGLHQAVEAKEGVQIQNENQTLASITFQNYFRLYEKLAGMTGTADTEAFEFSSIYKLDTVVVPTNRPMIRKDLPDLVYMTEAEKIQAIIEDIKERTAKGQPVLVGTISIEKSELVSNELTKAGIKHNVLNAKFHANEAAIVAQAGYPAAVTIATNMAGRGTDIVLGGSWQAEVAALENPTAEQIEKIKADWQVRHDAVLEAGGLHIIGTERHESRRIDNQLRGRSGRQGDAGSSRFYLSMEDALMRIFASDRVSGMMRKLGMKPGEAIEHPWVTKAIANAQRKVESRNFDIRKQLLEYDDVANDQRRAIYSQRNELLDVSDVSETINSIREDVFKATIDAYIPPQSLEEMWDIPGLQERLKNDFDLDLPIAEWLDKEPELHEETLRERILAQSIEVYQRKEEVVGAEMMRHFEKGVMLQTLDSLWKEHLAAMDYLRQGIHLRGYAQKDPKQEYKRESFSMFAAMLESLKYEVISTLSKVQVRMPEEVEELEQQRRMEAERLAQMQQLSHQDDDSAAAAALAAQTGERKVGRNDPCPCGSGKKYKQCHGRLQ

[2] = molecular target: T1, Ubiquitin-activating enzyme e1, putative (Leishmania donovani (strain BPK282A1)) (UniProt E9BSI1); assay: Leishmania donovani Ubiquitin Activating Enzyme (LdE1); assay type: functional; conditions: 30 µM
T1 sequence (whole entry): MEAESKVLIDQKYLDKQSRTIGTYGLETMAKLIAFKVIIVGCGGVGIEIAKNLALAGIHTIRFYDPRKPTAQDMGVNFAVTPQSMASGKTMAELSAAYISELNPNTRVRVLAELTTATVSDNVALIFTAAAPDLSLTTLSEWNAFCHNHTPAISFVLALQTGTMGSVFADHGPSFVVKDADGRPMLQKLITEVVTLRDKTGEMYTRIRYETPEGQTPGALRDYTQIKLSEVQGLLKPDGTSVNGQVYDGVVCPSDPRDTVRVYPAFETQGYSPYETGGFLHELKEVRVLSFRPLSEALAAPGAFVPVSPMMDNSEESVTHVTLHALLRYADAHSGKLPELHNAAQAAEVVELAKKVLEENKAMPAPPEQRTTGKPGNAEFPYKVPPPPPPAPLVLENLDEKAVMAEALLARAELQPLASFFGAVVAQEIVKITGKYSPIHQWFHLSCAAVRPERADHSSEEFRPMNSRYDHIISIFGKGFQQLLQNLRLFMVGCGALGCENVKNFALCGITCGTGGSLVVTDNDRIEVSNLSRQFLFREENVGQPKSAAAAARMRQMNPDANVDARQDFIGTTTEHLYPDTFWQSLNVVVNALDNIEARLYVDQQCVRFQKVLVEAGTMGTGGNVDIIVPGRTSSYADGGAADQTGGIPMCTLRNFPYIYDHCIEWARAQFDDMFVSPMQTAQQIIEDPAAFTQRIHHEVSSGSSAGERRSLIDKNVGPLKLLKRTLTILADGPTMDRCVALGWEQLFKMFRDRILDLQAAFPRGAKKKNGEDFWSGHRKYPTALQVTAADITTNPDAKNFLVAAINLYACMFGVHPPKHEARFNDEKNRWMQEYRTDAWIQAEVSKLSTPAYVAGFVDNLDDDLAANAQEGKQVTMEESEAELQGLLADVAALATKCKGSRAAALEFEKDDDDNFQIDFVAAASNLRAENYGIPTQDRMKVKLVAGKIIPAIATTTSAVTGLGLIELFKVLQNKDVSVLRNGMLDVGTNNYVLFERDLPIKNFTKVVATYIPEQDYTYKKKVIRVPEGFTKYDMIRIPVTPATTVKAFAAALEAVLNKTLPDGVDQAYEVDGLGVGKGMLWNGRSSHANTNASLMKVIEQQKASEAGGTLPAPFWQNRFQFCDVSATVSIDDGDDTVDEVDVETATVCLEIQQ

[3] = molecular target: AMP-activated protein kinase, AMPK (Homo sapiens) (UniProt P54646+O43741+P54619+Q9UGJ0+Q9Y478+Q13131+Q9UGI9); assay: AMP-dependent Kinase enzyme assay. An in vitro enzyme assay that detects ADP turnover that is directly proportional to AMPK activity. This uses naive AMPK that is activated during the assay with MK-8722; assay type: functional; conditions: 30 µM
[4] = molecular target: Sialic acid-binding Ig-like lectin 9 (Homo sapiens) (UniProt Q9Y336); assay: Hs-Siglec9 ALPHAscreen SOP 20170721; conditions: 10 µM
Sialic acid-binding Ig-like lectin 9 (Homo sapiens), sequence (Q9Y336 whole entry): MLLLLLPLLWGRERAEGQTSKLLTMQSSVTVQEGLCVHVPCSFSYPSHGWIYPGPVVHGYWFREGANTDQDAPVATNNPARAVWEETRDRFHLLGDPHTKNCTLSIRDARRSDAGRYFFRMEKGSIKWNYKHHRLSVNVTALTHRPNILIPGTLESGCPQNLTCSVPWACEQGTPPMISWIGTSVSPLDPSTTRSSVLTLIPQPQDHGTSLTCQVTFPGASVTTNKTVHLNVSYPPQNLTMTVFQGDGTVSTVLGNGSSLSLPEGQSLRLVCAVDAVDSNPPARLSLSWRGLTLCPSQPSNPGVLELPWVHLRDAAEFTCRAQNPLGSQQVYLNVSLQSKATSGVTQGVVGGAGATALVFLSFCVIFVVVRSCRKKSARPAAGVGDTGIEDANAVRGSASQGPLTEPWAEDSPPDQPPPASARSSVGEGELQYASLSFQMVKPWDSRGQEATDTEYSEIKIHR

[5] = tested on: Trypanosoma cruzi; assay: Trypanosoma cruzi phosphomannomutase and mannose-1-phosphate guanylyltransferase assay; assay type: functional; conditions: 10 µM
[6] = molecular target: T2, Arginase-2, mitochondrial (Homo sapiens) (UniProt P78540); assay: in vitro enzyme assay to detect the production of urea directly proportional to the activity of Arginase II; assay type: functional; conditions: 33.3 µM; note: in the data most compounds retested in dose-response had high values
T2 sequence (whole entry): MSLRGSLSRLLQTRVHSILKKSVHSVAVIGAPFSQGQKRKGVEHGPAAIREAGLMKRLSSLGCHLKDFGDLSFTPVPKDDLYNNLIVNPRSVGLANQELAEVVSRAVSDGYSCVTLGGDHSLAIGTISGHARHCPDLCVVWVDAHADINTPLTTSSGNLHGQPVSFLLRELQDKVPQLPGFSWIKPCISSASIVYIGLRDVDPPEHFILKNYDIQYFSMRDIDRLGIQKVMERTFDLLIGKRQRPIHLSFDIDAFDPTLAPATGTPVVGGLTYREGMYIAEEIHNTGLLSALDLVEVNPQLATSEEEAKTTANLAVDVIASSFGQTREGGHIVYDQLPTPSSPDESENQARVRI

[7] = molecular target: T3, Proteasome subunit beta (Trypanosoma cruzi) (UniProt O96673); assay: Trypanosoma cruzi proteasome chymotrypsin-like activity (TcProtChymo) assay.; note: in the data most compounds retested in dose-response had high values; assay type: functional; conditions: 9.37 µM
T3 sequence (whole entry): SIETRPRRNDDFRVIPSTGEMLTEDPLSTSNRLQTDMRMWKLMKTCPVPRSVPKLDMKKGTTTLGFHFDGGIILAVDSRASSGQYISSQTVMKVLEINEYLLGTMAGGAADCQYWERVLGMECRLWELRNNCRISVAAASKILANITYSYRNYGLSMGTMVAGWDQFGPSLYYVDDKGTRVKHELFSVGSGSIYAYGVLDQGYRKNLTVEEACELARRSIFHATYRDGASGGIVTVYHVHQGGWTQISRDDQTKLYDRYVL

[8] = species: Homo sapiens; assay: To identify inhibition of the IFN signalling (Jak-Stat) pathway via expression of an eGFP reporter gene under the control of an IFN-stimulated response element (ISRE) containing MxA promoter.; assay type: functional; conditions: 30 µM
[9] = molecular target: T4, Tyrosyl-tRNA synthetase, putative (Trypanosoma cruzi (strain CL Brener)) (UniProt Q4DSP6); assay: Trypanosoma cruzi tyrosyl tRNA synthetase (TcYRS) _High Tyrosine SOP; assay type: functional; conditions: 30 µM; note: in the data most compounds retested in dose-response had high values
T4 sequence (whole entry): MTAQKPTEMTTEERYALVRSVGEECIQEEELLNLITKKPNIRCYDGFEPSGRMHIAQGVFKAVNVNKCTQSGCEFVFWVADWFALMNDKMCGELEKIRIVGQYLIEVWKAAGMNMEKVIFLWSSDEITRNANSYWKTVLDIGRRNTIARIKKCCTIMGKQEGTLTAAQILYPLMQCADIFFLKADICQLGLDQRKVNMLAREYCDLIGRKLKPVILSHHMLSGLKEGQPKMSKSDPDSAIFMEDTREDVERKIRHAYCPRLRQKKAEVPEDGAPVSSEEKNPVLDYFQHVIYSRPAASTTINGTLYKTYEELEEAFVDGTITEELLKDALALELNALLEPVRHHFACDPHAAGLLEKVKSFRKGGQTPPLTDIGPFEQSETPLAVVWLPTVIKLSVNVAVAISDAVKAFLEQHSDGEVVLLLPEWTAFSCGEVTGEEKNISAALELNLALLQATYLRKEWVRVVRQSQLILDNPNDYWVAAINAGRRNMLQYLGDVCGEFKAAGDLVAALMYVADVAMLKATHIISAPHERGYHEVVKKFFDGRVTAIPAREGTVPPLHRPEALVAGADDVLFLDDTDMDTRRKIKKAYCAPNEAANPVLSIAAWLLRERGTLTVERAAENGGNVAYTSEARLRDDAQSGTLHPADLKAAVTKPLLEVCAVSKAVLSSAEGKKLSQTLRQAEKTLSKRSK

[10] = molecular target: T4, Tyrosyl-tRNA synthetase, putative (Trypanosoma cruzi (strain CL Brener)); assay: Trypanosoma cruzi tyrosyl tRNA synthetase (TcYRS) SOP; assay type: functional; conditions: 30 µM
[11] = molecular target: Chromo domain-containing protein 1 (Saccharomyces cerevisiae (strain ATCC 204508 / S288c) (Baker's yeast)) (UniProt P32657); assay: ScCHD-1 Enzyme Inhibition Assay; assay type: functional; conditions: 30 µM; note: in the data most compounds retested in dose-response had high values
Chromo domain-containing protein 1 (Saccharomyces cerevisiae (strain ATCC 204508 / S288c) (Baker's yeast)), sequence (P32657 whole entry, the tested form may be a part): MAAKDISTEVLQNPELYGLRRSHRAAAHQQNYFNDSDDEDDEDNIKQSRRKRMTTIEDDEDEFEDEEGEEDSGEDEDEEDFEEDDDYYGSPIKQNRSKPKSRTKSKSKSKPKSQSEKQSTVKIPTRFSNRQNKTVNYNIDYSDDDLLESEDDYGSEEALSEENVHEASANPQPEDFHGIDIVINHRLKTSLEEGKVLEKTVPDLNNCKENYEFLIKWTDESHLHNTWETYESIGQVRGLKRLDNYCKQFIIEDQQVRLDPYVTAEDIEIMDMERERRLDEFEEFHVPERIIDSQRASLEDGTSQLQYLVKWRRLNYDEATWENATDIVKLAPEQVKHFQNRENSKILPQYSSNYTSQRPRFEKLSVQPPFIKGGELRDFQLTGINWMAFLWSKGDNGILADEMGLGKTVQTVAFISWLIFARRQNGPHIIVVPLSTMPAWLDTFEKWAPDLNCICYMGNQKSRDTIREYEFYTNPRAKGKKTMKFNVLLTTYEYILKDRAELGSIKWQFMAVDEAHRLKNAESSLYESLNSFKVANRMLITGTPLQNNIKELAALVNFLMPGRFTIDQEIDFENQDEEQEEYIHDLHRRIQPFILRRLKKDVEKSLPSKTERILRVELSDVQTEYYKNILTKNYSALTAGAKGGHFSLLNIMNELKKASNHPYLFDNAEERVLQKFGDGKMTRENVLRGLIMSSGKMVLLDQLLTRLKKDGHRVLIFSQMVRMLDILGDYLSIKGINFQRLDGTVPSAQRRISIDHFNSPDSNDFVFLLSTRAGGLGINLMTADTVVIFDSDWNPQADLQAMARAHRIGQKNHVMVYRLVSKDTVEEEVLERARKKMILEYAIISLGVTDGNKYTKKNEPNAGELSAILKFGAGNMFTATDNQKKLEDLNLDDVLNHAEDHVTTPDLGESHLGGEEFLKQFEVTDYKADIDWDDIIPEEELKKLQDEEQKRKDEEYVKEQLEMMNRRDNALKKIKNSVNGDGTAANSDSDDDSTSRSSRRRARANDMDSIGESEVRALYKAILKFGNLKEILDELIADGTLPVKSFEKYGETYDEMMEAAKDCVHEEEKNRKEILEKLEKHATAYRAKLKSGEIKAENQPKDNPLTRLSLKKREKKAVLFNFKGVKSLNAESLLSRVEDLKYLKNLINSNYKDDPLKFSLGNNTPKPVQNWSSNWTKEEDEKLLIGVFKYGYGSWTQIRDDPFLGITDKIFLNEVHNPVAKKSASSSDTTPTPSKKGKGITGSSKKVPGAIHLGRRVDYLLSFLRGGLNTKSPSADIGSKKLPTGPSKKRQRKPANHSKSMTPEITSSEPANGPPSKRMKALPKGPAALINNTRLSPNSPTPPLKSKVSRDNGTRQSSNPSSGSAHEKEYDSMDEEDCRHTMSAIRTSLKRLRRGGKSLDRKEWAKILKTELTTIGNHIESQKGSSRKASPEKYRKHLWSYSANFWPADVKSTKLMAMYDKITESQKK

## Cc1noc(C)c1CN(C)C(=O)c1ccc(NC2CC2)nc1
[1]
  Percent Effect: -1.87%
[2]
  Percent Effect: 15.8%
[3]
  Percent Effect: -5.49%
[4]
  Percent Effect: 6.74%
[5]
  Percent Effect: 1.59%
[6]
  Percent Effect: 2.88%
[7]
  Percent Effect: 5.84%
[8]
  Percent Effect: -7.41%
[9]
  Percent Effect: 9.36%
[10]
  Percent Effect: 18.5%
[11]
  Percent Effect: -4.25%

## CCc1ccc(CN2CCC3(CC2)CC(N2CCN(C)CC2)CO3)cc1 (centres undefined)
[1]
  Percent Effect: -9.52%
[2]
  Percent Effect: 0%
[3]
  Percent Effect: 7.52%
[4]
  Percent Effect: 5.26%
[5]
  Percent Effect: -0.293%
[6]
  Percent Effect: -2.23%
[7]
  Percent Effect: 11.6%
[8]
  Percent Effect: -0.446%
[9]
  Percent Effect: 4.32%
[10]
  Percent Effect: 5.13%
[11]
  Percent Effect: 14%

## COCCc1noc(CN2CCCC(Cn3nc(C)nc3C)C2)n1 (centres undefined)
[1]
  Percent Effect: -3.69%
[2]
  Percent Effect: 16.2%
[3]
  Percent Effect: -5.81%
[4]
  Percent Effect: 6.95%
[5]
  Percent Effect: 0.472%
[6]
  Percent Effect: -7.62%
[7]
  Percent Effect: 3.6%
[8]
  Percent Effect: 8.21%
[9]
  Percent Effect: 10.3%
[10]
  Percent Effect: 23.5%
[11]
  Percent Effect: -11.8%

## Cc1nn(C)c2cnn(CC(=O)NCCc3ccccc3)c12
[1]
  Percent Effect: -4.41%
[2]
  Percent Effect: 6.67%
[3]
  Percent Effect: 5.28%
[4]
  Percent Effect: 4.15%
[5]
  Percent Effect: -2.16%
[6]
  Percent Effect: -12.5%
[7]
  Percent Effect: 13.3%
[8]
  Percent Effect: 1.66%
[9]
  Percent Effect: 5.29%
[10]
  Percent Effect: 17.9%
[11]
  Percent Effect: -8.21%
